The record followed here is PubChem BioAssay (NCATS).

“And” between values parts separate entries of the source, which are not always exact repeats. Equal values may be shown once. Unmarked numbers belong to inactive results. Inconclusive results are not listed. The source made the active and inactive calls. Calls come from the whole dose curve; as a rule, active = well fitted curve in the direction sought with a large enough effect; inconclusive = small, poorly fitted or top-dose-only effect, or another doubt; inactive = no such curve, though single readings can be large; an effect the other way counts as inactive or inconclusive.

Assay [1] can be described thus: Primary qHTS for inhibitors of nuclear receptor binding SET domain protein 2 (NSD2) in an RCH-ACV wild type WT cells (2C) (AID 1645877). Note: nearly all actives have a fitted effect of over 70% in size. Note: potency is the fitted concentration of half-maximal effect. A general note: Quantitative high-throughput screening tests each substance at several concentrations.
Assay [2] deals with Glutathione peroxidase 1 (Homo sapiens) (UniProt P07203). Description: Primary qHTS Assay for Inhibitors of Recombinant Selenoprotein Glutathione Peroxidase 1 (GPX1) (AID 1845191). For activity, negative = inhibition: % is set by controls: 0 for no effect and ±100 for the full control effect. Note: nearly all actives have a fitted effect of over 65% in size. The method in brief: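 Recombinant GPX1 (10 nM final) was preincubated with compound for 30 min at room temperature, then reacted with 1 mM GSH, 0.5 mM CHP, 0.5 mM NADPH and 100 nM glutathione reductase; NADPH fluorescence (340/450 nm) was read at 0 and 15 min.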
Chain of Glutathione peroxidase 1 (Homo sapiens) (P07203 whole entry, looked up): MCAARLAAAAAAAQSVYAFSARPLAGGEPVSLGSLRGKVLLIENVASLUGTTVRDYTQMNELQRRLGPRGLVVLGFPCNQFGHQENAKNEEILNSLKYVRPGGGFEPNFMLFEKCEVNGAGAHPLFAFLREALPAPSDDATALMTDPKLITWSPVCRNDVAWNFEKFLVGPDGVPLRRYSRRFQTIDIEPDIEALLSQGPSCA

Assay [3] addresses Phospholipid hydroperoxide glutathione peroxidase GPX4 (Homo sapiens) (UniProt P36969). Put plainly: Primary qHTS Assay for Inhibitors of Recombinant Selenoprotein Glutathione Peroxidase 4 (GPX4) (AID 1845192). Note: nearly all actives have a fitted effect of over 65% in size. The method in brief:
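GR-coupled readout: 100 nM GR, 1 mM GSH, 0.5 mM NADPH; NADPH fluorescence (ex 340/em 450 nm) read at t=0 and after 15 min RT. GPX4 200 nM, preincubated 30 min with compound; substrate 0.5 mM CHP.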

In assay [4] the target is Luciferin 4-monooxygenase (Photinus pyralis) (UniProt P08659). Description: Primary firefly luciferase (FLuc) qHTS assay for identification of artifact compounds. (AID 1845220). Note: nearly all actives have a fitted effect of over 60% in size. Note: potency is the fitted concentration of half-maximal effect. Put shortly:
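qHTS, 15 min compound preincubation with substrate (10 uM luciferin, 10 uM ATP) at RT, then 10 nM FLuc; 5 min; luminescence; % inhibition vs no-enzyme/DMSO controls, 4-parameter Hill fit.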

The subject of assay [5] is Nanoluciferase (engineered Oplophorus gracilirostris luciferase). Description: Primary Nanoluciferase (NLuc) qHTS assay for identification of artifact compounds. (AID 1845222).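 Note: series mostly up to about 54 µM; 0% = DMSO and -100% = no enzyme.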 The method in brief:
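Luminescence read-out of secreted NLuc in S16 cell conditioned medium (1:55); compounds tested with 15 min RT preincubation, then Nano-Glo substrate 1:100, 5 min. % inhibition vs no-enzyme and DMSO controls, 4-parameter Hill fit.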

Assay [6] is described as follows: Primary redox qHTS assay for identification of artifact compounds. (AID 1845223).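 Note: 0% = DMSO and 100% = reference compound.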 The method in brief:
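Amplex Red (25 uM) and HRP (250 mU/mL) in HBSS, with compounds for 15 min, then 250 uM DTT for 30 min, room temperature, dark. Fluorescence 525/598 nm read; normalized to DMSO and 10 uM DA3003; Hill fit.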

Assay [7] can be described thus: Primary fluorescence-based thiol-reactive (MSTI) qHTS assay for identification of artifact compounds. (AID 1845221).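 For activity change, negative = thiol reactive: series mostly up to about 54 µM; thiol-reactive compounds lower the probe fluorescence signal.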 Note: nearly all actives have a fitted effect of over 65% in size. Note: potency is the fitted concentration of half-maximal effect. The method in brief:
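qHTS titration of compound; 4 uM MSTI, PBS pH 7.4, 2% DMSO; 1 h RT, dark; fluorescence 525/598 nm; normalized to Acetyl-MSTI and MSTI; 4-parameter Hill fit.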

Chain of Phospholipid hydroperoxide glutathione peroxidase GPX4 (Homo sapiens) (P36969 whole entry, looked up): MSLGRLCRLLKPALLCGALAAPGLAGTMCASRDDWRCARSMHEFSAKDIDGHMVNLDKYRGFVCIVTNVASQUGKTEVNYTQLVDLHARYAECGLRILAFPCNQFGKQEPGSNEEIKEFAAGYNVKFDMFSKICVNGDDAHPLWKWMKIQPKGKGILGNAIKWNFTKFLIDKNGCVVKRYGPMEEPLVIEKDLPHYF

On to `CC(C)=CCC/C(C)=C/CCC1(C)Oc2c(c(O)cc3c2CN(C(CCC(=O)O)C(=O)O)C3=O)CC1O` (stereo unspecified), for which the Potency entry in assay [1], in assay [2], in assay [3], in assay [4], in assay [5] and in assay [6] was “inactive” throughout.
With `C/C1=C\CC[C@H](C)CCO[C@@H]2O[C@H](CO[C@@H]3OC[C@](O)(COC1=O)[C@H]3O)[C@@H](O)[C@H](O)[C@H]2O`, the Potency result in assay [1], in assay [2], in assay [3], in assay [4], in assay [5] and in assay [6] was “inactive” each time.
For the compound `CC1C(=O)OCC2=CCN3CCC(OC(=O)C(C)(O)C1(C)O)C23` (stereo unspecified), the Potency entry in assay [1], in assay [2], in assay [3], in assay [4], in assay [5] and in assay [6] was “inactive” throughout.
Take `COC(=O)C1=CO[C@@H](O[C@@H]2O[C@H](CO)[C@@H](O)[C@H](O)[C@H]2O)[C@@H]2C(CO)=CC[C@]12O`: the Potency entry in assay [1], in assay [2], in assay [3], in assay [5] and in assay [6] was “inactive” each time.
Turning to `O=C1N=C(N2CCOCC2)CN1c1ccc(Cl)cc1`, the Potency entry in assay [1], in assay [2], in assay [3], in assay [4], in assay [5] and in assay [6] was “inactive” throughout.
As for `c1ccc(-c2csc(N3CCOCC3)n2)cc1`, the Potency entry in assay [1], in assay [2], in assay [3], in assay [5] and in assay [6] was “inactive” throughout.
`O=C(Nc1ccc(S(=O)(=O)C(F)(F)F)cc1)C1=CCN(c2ncccc2C(F)(F)F)CC1`: in assay [1], the Potency is 10.3 µM (active). Besides, the Potency result in assay [2], in assay [3], in assay [7], in assay [5] and in assay [6] was “inactive” in each case.
With `C=C1CCCC2(C)CC3(OC)OC(=O)C(C)=C3CC12` (stereo unspecified), the Potency entry in assay [1], in assay [2], in assay [3], in assay [7], in assay [5] and in assay [6] was “inactive” each time.
`CC(=O)O[C@@H]1[C@@H](CO)O[C@@](CO)(O[C@H]2O[C@H](COC(=O)/C=C/c3ccccc3)[C@@H](O)[C@H](O)[C@H]2O)[C@H]1O`: the Potency result in assay [1], in assay [2], in assay [3], in assay [5] and in assay [6] was “inactive” each time. Moreover, the Potency in assay [7] is 4620 nM (active).
Consider `C/C=C/c1ccc2oc(-c3ccc(O)c(OC)c3)c(C)c2c1`, for which the Potency was 16.3 µM (active) in assay [1] and 26900 nM (active) in assay [4]. Further, the Potency entry in assay [2], in assay [3], in assay [5] and in assay [6] was “inactive” each time.
Consider `COCCOc1ccc(N2CCN(CCn3ncc4c3nc(N)n3nc(-c5ccco5)nc43)CC2)cc1`, for which the Potency result in assay [1], in assay [2], in assay [3], in assay [7], in assay [5] and in assay [6] was “inactive” in each case.
Turning to `CC1(C(=O)O)CCCC2(C)C3CCC4CC3(CCC12)CC4=O` (stereo unspecified), the Potency result in assay [1], in assay [2], in assay [3], in assay [7], in assay [5] and in assay [6] was “inactive” in each case.
In the case of `Cn1nnc(-c2ccc(-c3ccc(N4C[C@H](CO)OC4=O)cc3F)cn2)n1`, the Potency entry in assay [1], in assay [2], in assay [3], in assay [7], in assay [5] and in assay [6] was “inactive” throughout.
`COc1cc(/C=C/CO)cc(OC)c1O[C@@H]1O[C@H](CO[C@@H]2O[C@H](CO)[C@@H](O)[C@H](O)[C@H]2O)[C@@H](O)[C@H](O)[C@H]1O`: the Potency entry in assay [1], in assay [2], in assay [3], in assay [5] and in assay [6] was “inactive” each time.
For the compound `C#CCN(Cc1cc2c(=O)[nH]c(C)nc2cc1Br)c1ccc(C(=O)NCc2cccnc2)cc1`, in assay [1], the Potency is 0.0023 µM (active). Besides, the Potency entry in assay [2], in assay [3], in assay [7], in assay [5] and in assay [6] was “inactive” in each case.
In the case of `CCN1CCN(Cc2ccc(NC(=O)c3ccc(C)c(/C=C/c4cnc5[nH]ccc5c4OC)c3)cc2C(F)(F)F)CC1`, the Potency in assay [1] was 230 nM (active) and 1.18 µM (active). The Potency result in assay [2], in assay [3], in assay [7], in assay [5] and in assay [6] was “inactive” throughout.
In the case of `CC1=C(COC2OC(CO)C(O)C(O)C2O)C(C(CO)C(=O)O)CC1` (stereo unspecified), the Potency entry in assay [1], in assay [2], in assay [3], in assay [4], in assay [5] and in assay [6] was “inactive” each time.
As to `CN(C)c1ccc2c(c1)OC(N)=C(C#N)C2c1cccc(C(F)(F)F)c1` (stereo unspecified), the Potency was 0.916 µM (active) in assay [1] and 2120 nM (active) in assay [7]. The Potency result in assay [2], in assay [3] and in assay [5] was “inactive” each time.
For the compound `CCCCOC(=O)NC(=O)C1c2ccccc2Oc2ccccc21`, the Potency entry in assay [1], in assay [2], in assay [3], in assay [7], in assay [5] and in assay [6] was “inactive” throughout.
For the compound `C(#Cc1nc2ncccc2nc1OCCN1CCCC1)c1ccccc1`, the Potency in assay [1] was 2.3 µM (active). Also, the Potency entry in assay [2], in assay [3], in assay [7] and in assay [5] was “inactive” throughout.
Turning to `CC(=O)N[C@@H](CCCCN)C(=O)N(C)[C@@H](CC(C)C)C(=O)N[C@H](C(=O)N(C)[C@@H](Cc1ccccc1)C(=O)N[C@H](Cc1ccccc1)C(N)=O)C(C)C`, the outcome in assay [1] is “inactive [at 4.96 µM]”; in assay [3], “inactive [at 4.52 µM]”. In addition, the results for the activity, negative = inhibition in assay [2] and in assay [5] were 0.986% [at 4.49 µM] and 2.14% [at 6.45 µM], respectively. The activity change, negative = thiol reactive in assay [7] is 50.7% [at 6.41 µM]. Also, the redox activity (% of DA3003) in assay [6] was -1.23% [at 6.41 µM].
As for `O=C(OCC1=CC(O)C2C=CO[C@@H](O[C@@H]3O[C@H](CO)[C@@H](O)[C@H](O)[C@H]3O)C12)c1ccccc1` (stereo partly specified), the Potency result in assay [1], in assay [2], in assay [3], in assay [5] and in assay [6] was “inactive” in each case.
Consider `COc1cc(-c2ncn(/C=C\C(=O)OC(C)C)n2)cc(C(F)(F)F)c1`, for which the Potency in assay [1] is 0.129 µM (active). In addition, the Potency entry in assay [2], in assay [3], in assay [7] and in assay [5] was “inactive” throughout.
